Sampled rows, rich in hits. Any-hit rate of the full collection: about 2.9%.
DRD3 antagonist = blocks the human D3 dopamine receptor. P35462. D3R cells, DiscoveRx beta-arrestin luminescence, antagonist mode; stronger effect = lower value. max response, negative = inhibition, %. 2.5% of 360,000 active. AID 652054; in the data active means max response below about -50%; inconclusive means no clear call, values can overlap the other calls; further: on the % scale 0 is the no-effect control and ±100 the full control effect
Target sequence (P35462 whole entry, looked up): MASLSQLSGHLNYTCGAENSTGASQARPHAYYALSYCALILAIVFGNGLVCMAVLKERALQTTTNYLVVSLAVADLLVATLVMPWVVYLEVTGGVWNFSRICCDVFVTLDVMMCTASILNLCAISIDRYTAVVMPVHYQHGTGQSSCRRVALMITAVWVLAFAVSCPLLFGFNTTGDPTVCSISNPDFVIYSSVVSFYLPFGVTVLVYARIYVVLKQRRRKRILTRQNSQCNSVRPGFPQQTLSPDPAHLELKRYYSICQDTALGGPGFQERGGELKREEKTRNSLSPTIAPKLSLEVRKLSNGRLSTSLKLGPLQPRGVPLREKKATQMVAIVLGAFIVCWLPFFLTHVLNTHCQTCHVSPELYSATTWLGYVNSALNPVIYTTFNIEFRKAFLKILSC
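Cells expressing the human receptor were seeded at 1500 cells/well, incubated overnight at 37 degrees C in 5% CO2, then exposed to library compounds with dopamine controls for 90 minutes at 37 degrees C before luminescent detection.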
DRD3 agonist = activates the human D3 dopamine receptor; P35462; D3R DiscoveRx beta-arrestin cells, luminescence, 90 min; max activation, %; 0.58% of 410,000 active; in the data active means max activation above about 30%; further: 0% is about no effect
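Agonist-mode cell screen: cells plated at 1500/well and incubated overnight at 37 °C, then exposed to library compounds for 90 min at 37 °C. Detection reagent was added for 30–60 min at room temperature, and luminescence was read.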
Integrin act MD = integrin-mediated muscular dystrophy alleviation activation. AID 624291. Potency, µM (highest dose often 38.3 µM), without a hit: at the top dose activation, usual class: activators. alpha7betagal myoblasts, beta-gal FDG fluorescence, 48 h. 0.064% of 350,000 active; active means well fitted activation curve with a large enough effect; inconclusive means small, poorly fitted or top-dose-only effect; inactive means no such curve, though single readings can be large or run the other way;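 further: potency means the concentration at half of the fitted maximal effect; 100% = response of the positive control SU9516; nearly all actives have a fitted effect of over 60% in size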
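alpha7betagal+/- myoblasts (passage 13, 250/well) treated 48 h at 37C with compounds at 1:260 dilution of DMSO stock. Lysed, then beta-galactosidase activity read as FDG fluorescence (ex 480/em 540) after 30 min, with pre-read for autofluorescence.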
The depositor's hits bear a star; [ ] = dose if it differs, or a comment.

`COc1ccc2c(c1OC)CN1CCc3cc4c(cc3[C@H]1C2)OCO4` gave DRD3 antagonist -113.0*, DRD3 agonist -65.0 and Integrin act MD -12.8%.
`Cc1nonc1OCCNCCNc1ccc([N+](=O)[O-])c2cccnc12` gave DRD3 antagonist -62.8*, DRD3 agonist -11.7 and Integrin act MD 4.8%.
Screening C=C(C=O)C[C@@H]1C[C@H](O)C2OC3C[C@]4(C)OC5/C=C\CC6OC7C(CC=CCC6OC5CCCC4OC3CC2O1)OC1CC2OC3CC(=O)OC3C[C@@H](C)C[C@@]2(C)OC1C[C@@H]7C (stereo partly drawn) returned DRD3 antagonist inconclusive, DRD3 agonist -46.0 and Integrin act MD -41.4%.
For COc1ccc(F)cc1C(=O)C1CCCN(Cc2ccc(O)cc2)C1 (stereo not drawn) the results were DRD3 antagonist -65.4*, DRD3 agonist -14.8 and Integrin act MD -28.9%.
`C=C1C(=O)OC2C1CCC(C)C1(O)C=CC(=O)C21C` (stereo not drawn) gave DRD3 antagonist 22.1, DRD3 agonist 3.9 and Integrin act MD -45.2%.
`CCn1ccnc1CN1CCCC(C(=O)c2cc(F)ccc2OC)C1` (stereo not drawn) gave DRD3 antagonist -11.3, DRD3 agonist -14.4 and Integrin act MD -4.6%.
COc1cc(C(c2c(O)c3ccccc3oc2=O)c2c(C)n(C)n(-c3ccccc3)c2=O)ccc1OCC(=O)O (stereo not drawn) was read as DRD3 agonist -17.2.
For CSc1ccc(CN2CCN(Cc3ccccc3Cl)CC2)cc1 the results were DRD3 antagonist -96.5*, DRD3 agonist -1.8 and Integrin act MD -6.4%.
CCN(CC)Cc1nccn1-c1ccc([N+](=O)[O-])cc1C(=O)c1ccccc1Cl was read as DRD3 agonist -23.0.
`O=C(N/N=C/c1c(O)n(CCC2=CCCCC2)c(=S)[nH]c1=O)c1ccccc1` gave DRD3 antagonist inconclusive, DRD3 agonist -1.3 and Integrin act MD 19.9%.
`O=C(c1ccc2c(c1)N(Cc1ccc(F)cc1Cl)C(=O)c1ccccc1S2)N1CCC2(CC1)OCCO2` gave DRD3 agonist 5.6.
`C[N+]1([O-])[C@@H]2CC[C@H]1CC(OC(=O)C(CO)c1ccccc1)C2` (stereo partly drawn) gave DRD3 agonist -5.0.
For COc1ccccc1CN1CCCC(C(=O)c2ccccc2OC)C1 (stereo not drawn) the results were DRD3 antagonist -59.4*, DRD3 agonist -23.9 and Integrin act MD -51.6%.
For C=C1C(=O)O[C@@H]2C[C@@H](C)[C@@H]3C4OC4C(=O)[C@@]3(C)[C@@H](O)[C@H]12 (stereo partly drawn) the results were DRD3 antagonist -91.1*, DRD3 agonist -22.5 and Integrin act MD -40.3%.
Screening C=C1C(=O)O[C@@H]2C[C@@H](C)[C@@H]3C=CC(=O)[C@@]3(C)[C@@H](OC(=O)CC(=O)O[C@H]3[C@@H]4C(=C)C(=O)O[C@@H]4C[C@@H](C)[C@@H]4C=CC(=O)[C@]43C)[C@H]12 returned DRD3 antagonist -110.1*, DRD3 agonist -31.6 and Integrin act MD -41.3%.
Screening O=C(COc1ccc2c3c(c(=O)oc2c1)CCC3)N1C[C@H]2C[C@@H](C1)c1cccc(=O)n1C2 returned DRD3 antagonist 2.8, DRD3 agonist 8.6 and Integrin act MD -2.8%.
For CCC(c1nnnn1C(C)(C)C)N1CCC2(CC1)C(=O)NCN2c1ccccc1 (stereo not drawn) the results were DRD3 antagonist -21.6 and DRD3 agonist -11.7.
For NC(=O)c1cn(C2CCCCC2)c2ccccc2c1=O the results were DRD3 antagonist 20.9, DRD3 agonist 1.5 and Integrin act MD 9.8%.
CCOc1ccc(CN2CCCC(C(=O)c3ccccc3OC)C2)cc1 (stereo not drawn) was read as DRD3 antagonist -81.3*, DRD3 agonist -22.6 and Integrin act MD 1.9%.
`CN1CCN(c2ncnc(Cl)c2N)CC1` gave DRD3 antagonist -1.4, DRD3 agonist -8.3 and Integrin act MD 26.1%.
Screening O=C1NC(=O)N(c2ccccc2F)C(=O)/C1=C/c1ccc(Oc2ccc([N+](=O)[O-])cn2)cc1 returned DRD3 antagonist -0.2, DRD3 agonist -10.7 and Integrin act MD -13.2%.
For O=C(/C=C/c1ccc(Br)cc1)NC(=S)N1C[C@H]2C[C@H](C1)c1cccc(=O)n1C2 the results were DRD3 antagonist 27.3, DRD3 agonist -4.6 and Integrin act MD 6.9%.
O=C(O)CCC(=O)NCCC1=c2ccccc2=N/C1=C\c1c(O)n(Cc2ccc(F)cc2)c(=S)[nH]c1=O was read as DRD3 antagonist -5.8, DRD3 agonist -20.3 and Integrin act MD -35.9%.
Screening C[N+]1(C)CCC(OC(=O)C(c2ccccc2)c2ccccc2)CC1 returned DRD3 antagonist -59.5* and DRD3 agonist -86.6.
Screening COP(=S)(OC)SCn1nnc2ccccc2c1=O returned DRD3 antagonist -18.3, DRD3 agonist 3.1 and Integrin act MD -45.9%.
For O=C(CCC(=O)N1CCC2(CC1)OCCO2)Nc1nnc(C2CCCCC2)s1 the results were DRD3 antagonist 8.1, DRD3 agonist -4.4 and Integrin act MD 20.5%.
Screening O=C1NCN(c2ccccc2)C12CCN(C(CCc1ccccc1)c1nnnn1-c1ccc3c(c1)OCCO3)CC2 (stereo not drawn) returned DRD3 antagonist 2.8 and DRD3 agonist -3.9.
Screening Clc1ccc(C(OCCN2CCCCC2)c2ccccc2)cc1 (stereo not drawn) returned DRD3 antagonist -17.8 and DRD3 agonist -93.3.
CCNCCNc1ccc([N+](=O)[O-])c2cccnc12 was read as DRD3 antagonist inconclusive, DRD3 agonist -24.1 and Integrin act MD -47.5%.
`Nc1ccccc1N=Cc1c(O)n(CCC2=CCCCC2)c(=O)[nH]c1=O` gave DRD3 antagonist -87.4*, DRD3 agonist -10.1 and Integrin act MD 12.4%.
`COc1ccc(OCC#CCN2CCC(C)CC2)cc1` gave DRD3 antagonist inconclusive, DRD3 agonist -29.3 and Integrin act MD 19.3%.
`O=C1NCN(c2ccccc2)C12CCNCC2` gave DRD3 antagonist -86.1*, DRD3 agonist -32.9 and Integrin act MD -11.1%[7.66 µM].
Screening C=C(C)C(Cc1c(OC)ccc(C(=O)/C=C/c2ccc(O)cc2)c1O)OO (stereo not drawn) returned DRD3 antagonist 0.0, DRD3 agonist -10.3 and Integrin act MD -35.9%.
COP(=O)(OC)C(NC(C)=O)C(Cl)(Cl)Cl (stereo not drawn) was read as DRD3 antagonist -10.7, DRD3 agonist -3.6 and Integrin act MD 8.4%.
Screening CC(C)(C)n1nnnc1C(CCc1ccccc1)N1CCC2(CC1)C(=O)NCN2c1ccccc1 (stereo not drawn) returned DRD3 antagonist -68.3* and DRD3 agonist -14.8.
CN1CCN(c2oc(-c3ccc(COc4ccccc4)o3)nc2C#N)CC1 was read as DRD3 agonist -0.1.
COc1ccccc1CN1CCCC(C(=O)c2ccccc2SC)C1 (stereo not drawn) was read as DRD3 antagonist inconclusive, DRD3 agonist -6.7 and Integrin act MD -41.2%.
For CCC(=O)OC1CCC2C3CCC4CC(=O)C=CC4(C)C3CCC12C (stereo not drawn) the results were DRD3 antagonist -1.7, DRD3 agonist 5.7 and Integrin act MD -21.1%.
`COc1cccc(OC)c1CN1CCCC(C(=O)c2cccc(Cl)c2)C1` (stereo not drawn) gave DRD3 antagonist -78.1*, DRD3 agonist -26.8 and Integrin act MD 0.0%.
`O=C1NC(=O)C2(Cc3ccccc3N3CCCC32)C(=O)N1c1ccccc1` (stereo not drawn) gave DRD3 antagonist -6.7, DRD3 agonist -3.2 and Integrin act MD -7.6%.
For O=C1NCN(c2ccccc2)C12CCN(C(c1nnnn1Cc1ccccc1)C1CC1)CC2 (stereo not drawn) the results were DRD3 antagonist 1.7 and DRD3 agonist -1.4.
For C=Cc1ccc(Cn2c(C)c(CNCCc3cc(OC)ccc3OC)c(C(=O)O)c2C)cc1 the results were DRD3 agonist 5.3.

High-throughput results: PubChem BioAssay, National Center for Advancing Translational Sciences (NCATS)
